According to publication PMC5540273 (PLoS ONE, 2017):

Experiments:
Details in all cases: concentration: 1 μM, replicates: in singlicate; n = 1
[1] = test system: CAMK4
[2] = test system: CAMKK1
[3] = test system: CAMKK2
[4] = test system: CASK
[5] = test system: T1, CDC2L1
T1 construct: gene CDK11B

[6] = test system: CDC2L2
[7] = test system: T2, CDC2L5
T2 construct: gene CDK13

[8] = test system: T3, CDK11
T3 construct: gene CDK19

[9] = test system: CDK2
[10] = test system: CDK3
[11] = test system: CDK4-cyclinD1
[12] = test system: CDK4-cyclinD3
[13] = test system: CDK4
[14] = test system: CDK5
[15] = test system: CDK7
[16] = test system: CDK8
[17] = test system: CDK9
[18] = test system: CDKL1
[19] = test system: CDKL2
[20] = test system: CDKL3
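Note: KINOMEscan kinase panel screen.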

Compound | %Inh [1] [%] | %Inh [2] [%] | %Inh [3] [%] | %Inh [4] [%] | %Inh [5] [%] | %Inh [6] [%] | %Inh [7] [%] | %Inh [8] [%] | %Inh [9] [%] | %Inh [10] [%] | %Inh [11] [%] | %Inh [12] [%] | %Inh [13] [%] | %Inh [14] [%] | %Inh [15] [%] | %Inh [16] [%] | %Inh [17] [%] | %Inh [18] [%] | %Inh [19] [%] | %Inh [20] [%]
Fc1ccc(-c2nn3cccc(F)c3c2-c2ccncc2)cc1 [GW475620] | 19 | 0 | 5 | 4 | 0 | 0 | 0 | 10 | 7 | 0 | 1 | 0 | 24 | 17 | 0 | 15 | 0 | 0 | 14 | 0
Cn1cncc1C(=O)NC1CCN(c2ccnc(Nc3ccc(F)cc3)n2)C1 (stereo not drawn) [GSK1379717] | 0 | 30 | 32 | 14 | 0 | 6 | 0 | 3 | 0 | 0 | 0 | 14 | 2 | 0 | 0 | 29 | 0 | 99 | 3 | 99.5
Cn1cncc1-c1cc2c(Nc3ccc(OCc4ccccc4)cc3)ncnc2cn1 [GW281179] | 0 | 3 | 32 | 20 | 0 | 17 | 0 | 47 | 0 | 7 | 0 | 4 | 0 | 0 | 0 | 17 | 0 | 100 | 21 | 0
Cc1ccccc1Cn1ccn2c(=O)cc(N3CCOCC3)nc12 [GSK2269905] | 0 | 9 | 31 | 15 | 0 | 0 | 0 | 0 | 0 | 12 | 0 | 0 | 0 | 0 | 0 | 0 | 0 | 12 | 15 | 0
O=C(Nc1n[nH]c2cc(-c3ccsc3)ccc12)C1CC1 [SB-732932] | 0 | 9 | 0 | 23 | 13 | 3 | 47 | 5 | 57 | 38 | 14 | 0 | 86 | 14 | 21 | 0 | 17 | 10 | 94.7 | 36
COc1ccc(Nc2nccc(NCCNC(=O)Nc3cc(C)ccc3C)n2)cc1 [GSK1379899] | 0 | 13 | 0 | 0 | 0 | 0 | 0 | 0 | 0 | 6 | 0 | 0 | 3 | 0 | 0 | 13 | 0 | 0 | 21 | 0
COc1ccc(-c2coc3ccc(-c4nnc(C)o4)cc23)cc1 | 13 | 0 | 16 | 0 | 0 | 0 | 21 | 0 | 0 | 0 | 0 | 0 | 0 | 0 | 0 | 0 | 0 | 24 | 0 | 0
CC(=O)c1c(C)c2cnc(Nc3ccn(C)n3)nc2n(C2CCCC2)c1=O | 0 | 7 | 13 | 12 | 0 | 100 | 0 | 2 | 3 | 0 | 99.6 | 98.4 | 19 | 0 | 0 | 0 | 18 | 0 | 0 | 0
CS(=O)(=O)CCNCc1nc(-c2ccc3ncnc(Nc4ccc(OCc5ccccc5)c(Cl)c4)c3c2)cs1.Cl [GW582764] | 0 | 0 | 7 | 5 | 0 | 0 | 0 | 0 | 0 | 1 | 45 | 0 | 38 | 0 | 0 | 47 | 0 | 9 | 18 | 0
Cc1ccc(-c2nc(Nc3ccncc3)c3ccccc3n2)s1 [GSK189015] | 26 | 0 | 7 | 0 | 0 | 17 | 0 | 9 | 24 | 0 | 0 | 0 | 0 | 100 | 0 | 3 | 5 | 0 | 0 | 0
CC(=O)c1c(C)c2cnc(Nc3ccc(N4CCNCC4)cn3)nc2n(C2CCCC2)c1=O | 0 | 0 | 0 | 0 | 0 | 3 | 0 | 0 | 0 | 8 | 96.6 | 98.5 | 21 | 0 | 27 | 0 | 2 | 0 | 0 | 6
COc1ccc(Nc2nccc(-c3ccc(NC(=O)c4cc5cc(F)ccc5[nH]4)cc3)n2)cc1 [GSK1229496] | 0 | 0 | 17 | 0 | 0 | 14 | 0 | 22 | 0 | 0 | 0 | 0 | 39 | 0 | 0 | 20 | 0 | 0 | 0 | 0
FC(F)(F)c1ccccc1-c1cc(-c2c[nH]nc2-c2ccccn2)ccn1 [GW679396] | 0 | 5 | 21 | 17 | 0 | 0 | 0 | 0 | 0 | 0 | 17 | 0 | 32 | 0 | 0 | 9 | 4 | 0 | 6 | 0
Fc1ccc(-c2nc[nH]c2-c2ccncc2)cc1 [SB-217360] | 0 | 0 | 1 | 13 | 0 | 0 | 0 | 0 | 0 | 0 | 0 | 0 | 15 | 0 | 0 | 38 | 0 | 12 | 16 | 2
COc1ccc(CSc2nnc(-c3ccc4nccn4c3)o2)cc1C(F)(F)F | 0 | 0 | 0 | 15 | 4 | 5 | 50 | 40 | 0 | 4 | 7 | 13 | 0 | 10 | 13 | 21 | 0 | 21 | 7 | 18
Fc1ccc(-c2nc3n(c2-c2ccncc2)CCS3)cc1 [GI98581] | 0 | 8 | 0 | 20 | 0 | 0 | 0 | 7 | 6 | 24 | 0 | 0 | 31 | 6 | 0 | 19 | 0 | 2 | 4 | 0
Cc1ccc(NC(=O)c2ccc(Cl)cc2)cc1-c1ccc(C(=O)Nc2ccncc2)cc1 [GSK1398467] | 0 | 0 | 5 | 16 | 0 | 24 | 0 | 2 | 0 | 6 | 0 | 0 | 0 | 0 | 0 | 0 | 0 | 13 | 20 | 0
CC(=O)c1cccc(NC(=O)NC2CCN(c3ccnc(Nc4ccc(F)cc4)n3)C2)c1 (stereo not drawn) [GSK1379710] | 0 | 26 | 24 | 6 | 0 | 17 | 0 | 80 | 8 | 6 | 0 | 0 | 38 | 0 | 7 | 76 | 17 | 27 | 59 | 0
Cc1cnc(N)c(/C=C/c2cncc(C(=O)NCCc3ccc(Cl)cc3Cl)c2)c1.Cl [GSK190937] | 0 | 7 | 20 | 7 | 0 | 17 | 0 | 92.8 | 0 | 6 | 0 | 0 | 16 | 0 | 0 | 88 | 0 | 0 | 15 | 0
CNCc1ccc2nc(NC(=O)c3ccc(C(C)(C)C)cc3)cn2c1 | 6 | 0 | 12 | 18 | 16 | 4 | 33 | 4 | 0 | 7 | 14 | 0 | 3 | 0 | 8 | 1 | 3 | 0 | 0 | 0
Cc1c(Cn2c(C)c(C)n3c(=O)cc(N4CCOCC4)nc23)cccc1C(F)(F)F [GSK2328680] | 0 | 0 | 10 | 16 | 0 | 14 | 0 | 0 | 2 | 7 | 0 | 0 | 0 | 0 | 0 | 34 | 0 | 100 | 6 | 0
